# Assay results published in PubChem BioAssay AID743149 (Broad Institute, 2013).
# Potency and affinity values are given separately. The source made the active and inactive calls. A call without a number means that no potency is given here. The rule behind the calls is not given here.
# Experiment: cytotoxicity in OV-90 ovarian cancer cells, dose response, PAX8 inhibitor project, cell-based, plate reader, dry powder, SA8 (AID 743149)
# Conditions: series mostly up to 35 µM
row,Structure (SMILES),outcome
1,CCN(CC(=O)Nc1c(F)cccc1F)C(=O)c1cc(S(=O)(=O)N(C)C)ccc1N1CCCC1,inactive
2,N#C[C@H]1[C@@H](c2ccc(C#Cc3cccc(F)c3)cc2)[C@@H](CO)N1C(=O)C1CCCC1,inactive
3,N#C[C@@H]1[C@@H](c2ccc(C#Cc3ccccc3F)cc2)[C@H](CO)N1C(=O)C1CCCCC1,inactive
4,O=C(NCCc1ccccc1)c1ccc2c(c1)OCCCO2,inactive
5,O=C(CN1C(=O)c2ccccc2S1(=O)=O)c1ccc(Cl)cc1Cl,inactive
6,Cc1ccccc1OCC(=O)Nc1cccc(C(=O)O)c1,inactive
7,Cc1ccc(S(=O)(=O)Nc2ccc3c(c2)C(=O)N([C@H](C)CO)C[C@@H](C)[C@H](CN(C)Cc2ccc(C(F)(F)F)cc2)OCCCC[C@H](C)O3)cc1,inactive
8,O=C(C[C@H]1CC[C@H]2[C@@H](COC[C@@H](O)CN2S(=O)(=O)c2cccc(Cl)c2)O1)Nc1ccc(-c2ccccc2)cc1,inactive
9,COc1ccc(S(=O)(=O)Nc2ccc3c(c2)CC(=O)N([C@@H](C)CO)C[C@@H](C)[C@@H](CN(C)Cc2ccc(-c4ccccc4)cc2)O3)cc1,inactive
10,COc1ccccc1C#Cc1ccc([C@@H]2[C@@H](C#N)N(C(=O)C3CCCCC3)[C@H]2CO)cc1,inactive
11,N#C[C@@H]1[C@@H](c2ccc(C3=CCCCC3)cc2)[C@@H](CO)N1C(=O)NC1CCCCC1,inactive
12,O=C1/C(=C/c2ccccc2)SC(=S)N1CC(=O)N1CCCCC1c1cccnc1 (stereo unspecified),inactive
13,N#C[C@H]1[C@@H](c2ccc(C3=CCCC3)cc2)[C@@H](CO)N1C(=O)NC1CCCCC1,inactive
14,COCC(=O)N1[C@H](CO)[C@H](c2ccc(-c3cccnc3)cc2)[C@@H]1C#N,inactive
15,COc1cccc(C#Cc2ccc([C@H]3[C@@H](CO)N(C(=O)C4CCCC4)[C@H]3C#N)cc2)c1,inactive
16,COc1cccc(C#Cc2ccc([C@@H]3[C@H](C#N)N(C(=O)c4ccccn4)[C@H]3CO)cc2)c1,inactive

row,Structure (SMILES),outcome
1,O=C(Nc1ccc(OCC(F)(F)C(F)F)c(C(F)(F)F)c1)c1ccccc1O,inactive
2,C[C@@H]1CN([C@H](C)CO)C(=O)CCCn2cc(nn2)CO[C@H]1CN(C)C(=O)Nc1ccc(-c2cccs2)cc1,inactive
3,C[C@H](CO)N1C[C@H](C)[C@@H](CN(C)Cc2ccc(-c3ccccc3)cc2)Oc2ccc(NS(=O)(=O)c3ccccc3)cc2CC1=O,inactive
4,CCCC#Cc1ccc([C@@H]2[C@@H](C#N)N(S(=O)(=O)c3cccc(F)c3)[C@H]2CO)cc1,inactive
5,C[C@H](CO)N1C[C@H](C)[C@@H](CN(C)S(=O)(=O)c2ccc(Cl)cc2)OCCCC[C@H](C)Oc2ccc(NS(=O)(=O)c3ccccc3)cc2C1=O,inactive
6,C[C@@H]1CN([C@H](C)CO)C(=O)CCCn2nncc2CO[C@H]1CN(C)Cc1ccc(Oc2ccccc2)cc1,inactive
7,O=C(CN1C(=O)c2ccccc2S1(=O)=O)c1ccccc1Cl,inactive
8,O=C1/C(=C/c2ccccc2F)SC(=S)N1CC(=O)N1CCCCC1c1cccnc1 (stereo unspecified),inactive
9,O=C1/C(=C/c2cccc(Br)c2)SC(=S)N1CCC(=O)N(CCO)c1ccccc1,inactive
10,C[C@H](CO)N1C[C@H](C)[C@@H](CN(C)S(=O)(=O)c2ccc(-c3ccccc3)cc2)OCc2cn(nn2)CCCC1=O,inactive
11,CCCC#Cc1ccc([C@H]2[C@@H](CO)N(C(=O)C3CCCCC3)[C@H]2C#N)cc1,inactive
12,N#C[C@@H]1[C@H](c2ccc(C#CC3CCCC3)cc2)[C@H](CO)N1C(=O)Nc1ccc(F)cc1,inactive
13,C[C@H](CO)N1C[C@H](C)[C@@H](CN(C)Cc2ccc(-c3ccccc3)cc2)Oc2ccc(NC(=O)C3CC3)cc2CC1=O,inactive
14,COc1cccc(C#Cc2ccc([C@@H]3[C@@H](C#N)N(C(=O)C4CCCCC4)[C@H]3CO)cc2)c1,inactive
15,C[C@H](CO)N1C[C@H](C)[C@H](CN(C)C(=O)Nc2ccc(-c3cccs3)cc2)OCc2cnnn2CCCC1=O,inactive
